An excerpt weighted towards active compounds, which were near 6.8% of everything screened.
A340 absorber – compound light absorbance at 340 nm, profiling panel, artefact control, biochemical, MLSMR library, data from PS, PMK, MK assays | 65,000 tested, under 10 active | fold change at 10 µM | AID 708, 2007 | compound absorbance at 340 nm, fold over control;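 active means at 10 µM dose, initial 340 nm absorbance at least 2 fold that of control wells; inactive means change under 2 fold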;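 further: initial absorbance extrapolated from kinetic A340 decline of NADH oxidation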
NADH coupling – inhibitors of PK/LDH coupling enzymes, profiling panel, artefact control, biochemical, MLSMR library | AID 774, 2007 | hit rate 0.02% among 65,000 | IC50, µM (highest dose often 10 µM), for the others: top-dose inhibition | coupled PK/LDH NADH assays, four targets;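 active means single-dose screening hits from any of four coupled enzyme assays that gave an IC50 when retested across doses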;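 further: the DPM-DC format reads NADH fluorescence rather than 340 nm absorbance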
Spn MK inh – S. pneumoniae MK inhibitors, primary screen, biochemical, PK/LDH-coupled NADH absorbance | mevalonate kinase [Streptococcus pneumoniae D39] | purified MK, PK/LDH-coupled NADH absorbance 340 nm | inhibition, % at 10 µM | hit rate 0.48% among 65,000 | AID 555, 2006;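 active means ranked among the strongest by inhibition in the single 10 µM screen, a fixed top-ranked set picked for dose follow-up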
Spn PMK inh – S. pneumoniae PMK inhibitors, primary screen, biochemical, mevalonate pathway, pilot trial included; phosphomevalonate kinase (Streptococcus pneumoniae D39); purified PMK, PK/LDH-coupled NADH absorbance 340 nm; inhibition, % at 10 µM; hit rate 0.49% among 65,000;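 active means top-ranked compounds by inhibition in the single 10 µM screen, taking a fixed number of the strongest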;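 further: 0% = full reaction with DMSO carrier and 100% = background rate without enzyme reaction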
DPM-DC inhibit – S. pneumoniae DPM-DC inhibitors, primary screen, biochemical, PK/LDH-coupled NADH fluorescence; purified DPM-DC; calls only at 10 µM; hit rate 0.49% among 65,000; AID 556, 2006;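 active means the 320 compounds with the highest percent inhibition in the single-dose primary screen, excluding strongly autofluorescent ones, cut at about 32% in these data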;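 further: kinetic rate of NADH fluorescence loss reporting ADP formed by the decarboxylase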
Fluor 339 460 – intrinsic fluorescence of library compounds, ex339/em460 – biochemical, MLSMR library, data from DPM-DC assay, artefact control, profiling panel. AID 709, 2007. hit rate 5.5% among 65,000. fluorescence fold increase at 10 µM. compound autofluorescence, ex339/em460 nm, NADH buffer; stronger effect = higher value; 1 = no-compound wells, NADH background;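 active means at 10 µM, mean starting fluorescence two-fold or more over control wells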;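 further: signal is the first read of a kinetic run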
Numbers without * were called inactive; i = inactive; · = no result given.

SMILES	A340 absorber	NADH coupling	Spn MK inh	Spn PMK inh	DPM-DC inhibit	Fluor 339 460
CCOC(=O)CCc1c(C)c2ccc(OCC(=O)N(CC)CC)c(C)c2oc1=O	1.1	5%	4	6	·	3.8*
CCOC(=O)N1CCC(NC(=O)c2cc3c(-c4ccc(OC)c(OC)c4)nn(C)c3s2)CC1	1.1	11%	8	7	i	2.4*
COc1ccc(OC)c(N=c2oc3cc(O)ccc3cc2C(N)=O)c1	1.1	7%	9	4	·	3.3*
CN(C)S(=O)(=O)c1cccc(C(=O)N2CCc3ccccc32)c1	1	3%	5	3	i	1.1
Cc1nc2c(C)cccn2c1/C(O)=C1\C(=O)C(=O)N(CCN(C)C)C1c1ccncc1 (configuration not stated)	1.1	6%	9	10	i	1.1
CN1CCN(c2cc3c(c4c2[nH]c2ccccc24)C(=O)CC(C)(C)C3)CC1	1.1	7%	5	9	·	2.1*
Cn1c(=O)n(C)c2cc(/C=N/n3cnnc3)ccc21	1.2	10%	5	11	i	2.8*
O=C(CN1C(=O)C2C3C=CC(C3)C2C1=O)Nc1ccc2nccnc2c1 (configuration not stated)	1.1	10%	9	10	·	2.1*
CC1(C)CC(=O)c2cc(OCC(=O)NCCCN3CCN(c4ccccc4F)CC3)ccc2O1	1	2%	0	13	·	3.4*
COC(=O)c1cc2nc(-c3ccccc3)cc(C)n2n1	1	7%	13	0	·	3.6*
CC1(C)CC(=O)C2=C(C1)N(c1cccc(O)c1)C1=C(C2)C(=O)CC(C)(C)C1	1	12%	10	13	·	3.6*
COCCCNC(=O)c1c(N)n(-c2ccc3c(c2)OCO3)c2nc3ccccc3nc12	1.1	5%	3	3	i	2.7*
CC(C)CC1(C)NC(=O)N(CCN2C(=O)c3ccccc3C2=O)C1=O (configuration not stated)	1	7%	3	14	i	0.96
CCCCc1cc(=O)oc2cc(C)c(CN3CCCC3)c(O)c12	1.1	5%	4	6	i	1.2
CCCNS(=O)(=O)c1ccc(OCC(=O)NCc2ccc3c(c2)OCO3)cc1	0.97	12%	6	14	i	1
Cn1nc(CC(=O)Nc2ccc3c(c2)CCC3)c2ccccc2c1=O	1	4%	4	7	i	1.1
COC(=O)c1cc(NCc2ccccc2F)ccc1N1CCOCC1	0.99	13%	12	17	i	1.8
CCOCCCNS(=O)(=O)c1ccc(Br)cc1	1	7%	9	11	i	1.1
COc1ccc(NC(=O)C2CCC(C)(C(=O)O)C2(C)C)cc1 (configuration not stated)	1.1	0%	0	0	i	1.1
O=C(NCCN1CCOCC1)c1ccc2c(c1)N(Cc1ccccc1)C(=O)CS2	1	2%	3	19	i	1.1
Cc1ccc2cc(CN(CCN3CCOCC3)C(=O)NCc3ccccc3)c(=O)[nH]c2c1C	1.1	6%	8	7	i	2.1*
Cc1ccc(-c2cn3nc(C)c(C)nc3n2)cc1	1	4%	8	12	·	2.9*
CCOC(=O)c1cn(CC)c2cc(N3CCCCC3)c(F)cc2c1=O	1.1	13%	4	16	i	2
COc1ccc(-c2nc(C#N)c(NCCN(C)C)o2)cc1	1.1	8%	6	9	·	2.1*
CCC(CC)NC(=O)c1n[nH]c(=O)c2ccccc12	1	0%	0	0	i	1
COc1cccc(Oc2coc3c(CN4CCOCC4)c(O)ccc3c2=O)c1	1.1	9%	8	10	·	3.9*
Cc1oc2cc(OCC(=O)O)ccc2c(=O)c1Oc1ccccc1	1.1	2%	5	0	i	1.3
COC(=O)c1[nH]c2cccc(OC)c2c1NC(=O)CCN1CCN(c2ccccc2F)CC1	1	13%	11	14	i	3.1*
COCc1cc(C)c(C#N)c(=S)[nH]1	1	26%	58*	21	i	1.1

Assay outcomes as filed in PubChem.
